Laboratory results taken from PubChem BioAssay (NCATS).
“And” between values parts separate entries of the source, which are not always exact repeats. Identical values can stand only once. Inconclusive results are not listed. A call without a number means that no potency is given here. A number with no mark means an inactive call. The source made the active and inactive calls. Calls follow the shape of the dose curve; as a rule, active = well fitted inhibition curve with a large enough effect; inconclusive = small, poorly fitted or top-dose-only effect; inactive = flat fitted curve, though single readings scatter.

Legend:
PC49 = assay: qHTS profiling for inhibitors of Plasmodium falciparum proliferation (AID 504749); conditions: P. falciparum in erythrocytes, SYBR Green DNA, 72 h; series mostly up to 28.7 µM
In short: (§1)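 Each compound contacts P. falciparum-infected red blood cells for 72 h at 37 C; lysis buffer (Tris, EDTA, saponin, Triton X, SYBR Green I) is added and fluorescence measured next morning; values normalized to controls.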

SC27B = assay: as above; conditions: P. falciparum in erythrocytes, SYBR Green DNA, 72 h; series mostly up to 28.7 µM
In short: as §1

TAB113 = assay: as above; conditions: P. falciparum in erythrocytes, SYBR Green DNA, 72 h; series mostly up to 28.7 µM
In short: as §1

W2 = assay: as above; conditions: P. falciparum in erythrocytes, SYBR Green DNA, 72 h; series mostly up to 28.7 µM
In short: as §1

CRL-7250 = normal cell line; assay: Cytotoxic Profiling of Annotated Libraries Using Quantitative High-Throughput Screening (AID 1296008); conditions: Five cell lines viability, CellTiter-Glo ATP luminescence, 48-72 h; max response: hits give low values; also: potency is read from the fitted curve at half-maximal effect
In short: (§2)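 Cells exposed to compounds for 48 or 72 hr at 37 degrees Celsius. Viability read as ATP-coupled luminescence with CellTiter-Glo after 10 min at room temperature.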

HEK293 = assay: as above; conditions: Five cell lines viability, CellTiter-Glo ATP luminescence, 48-72 h; max response: hits give low values
In short: as §2

HaCat [1] = assay: as above; conditions: Five cell lines viability, CellTiter-Glo ATP luminescence, 48-72 h; max response: hits give low values
In short: as §2

KB-3-1 = assay: as above; conditions: Five cell lines viability, CellTiter-Glo ATP luminescence, 48-72 h; max response: hits give low values
In short: as §2

NIH3T3 [2] = assay: as above; conditions: Five cell lines viability, CellTiter-Glo ATP luminescence, 48-72 h; max response: hits give low values
In short: as §2

MCC-13 = assay: qHTS assay to identify novel small-molecules to repurpose for Merkel cell carcinoma treatment (AID 1296009); conditions: MCC and control cell lines, CellTiter-Glo viability, 72 h; series mostly up to 46 µM
In short: (§3)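 Dose-response viability screen; 72 hr exposure at 37 degree celsius; CellTiter-Glo added, 10 min room temperature, luminescence read; RLUs scaled between no-cell and DMSO wells.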

MCC-26 = assay: as above; conditions: MCC and control cell lines, CellTiter-Glo viability, 72 h; series mostly up to 46 µM
In short: as §3

MKL-1 = assay: as above; conditions: MCC and control cell lines, CellTiter-Glo viability, 72 h; series mostly up to 46 µM
In short: as §3

MKL-2 = assay: as above; conditions: MCC and control cell lines, CellTiter-Glo viability, 72 h; series mostly up to 46 µM
In short: as §3

NIH3T3 [3] = assay: as above; conditions: MCC and control cell lines, CellTiter-Glo viability, 72 h; at 44.8 µM (top of the series) unless noted
In short: as §3

UISO = assay: as above; conditions: MCC and control cell lines, CellTiter-Glo viability, 72 h; series mostly up to 46 µM
In short: as §3

HACAT [4] = assay: as above; conditions: MCC and control cell lines, CellTiter-Glo viability, 72 h
In short: as §3

HEK293T = assay: as above; conditions: MCC and control cell lines, CellTiter-Glo viability, 72 h; at 44.8 µM (top of the series)
In short: as §3

PC26 = assay: qHTS profiling for inhibitors of Plasmodium falciparum proliferation (AID 504749); conditions: P. falciparum in erythrocytes, SYBR Green DNA, 72 h; series mostly up to 28.7 µM
In short: as §1

TAB109 = assay: as above; conditions: P. falciparum in erythrocytes, SYBR Green DNA, 72 h; series mostly up to 28.7 µM
In short: as §1

TAB165 = assay: as above; conditions: P. falciparum in erythrocytes, SYBR Green DNA, 72 h; series mostly up to 28.7 µM
In short: as §1

[5] = at 44.8 µM (top of the series) unless noted
Also: nearly all actives have a fitted effect of over 60% in size.

For `C1COC(NC(C2CC2)C2CC2)=N1`, the Potency (PC49) was “inactive”, the Potency (SC27B) was “inactive” and the Potency (TAB113) was “inactive”. The Potency (W2) was “inactive”, the max response (CRL-7250) was 1.84% and -1.88% and the max response (HEK293) was 3.3% and -8.9%. For the same compound, the max response (HaCat [1]) was 1.37% and -11.9%, the outcome (KB-3-1) was “inactive” and the outcome (NIH3T3 [2]) was “inactive”. The Potency (MCC-13) was “inactive”, the Potency (MCC-26) was “inactive” and the Potency (MKL-1) was “inactive”. The Potency (MKL-2) was “inactive”, the outcome (NIH3T3 [3]) was “inactive” and the Potency (UISO) was “inactive”.

`COc1ccc(-c2oc3cc(OC)ccc3c2C(=O)c2ccc(C#N)cc2)cc1` was tested, and the outcome (CRL-7250) was “inactive”, the outcome (HEK293) was “inactive” and the outcome (HaCat [1]) was “inactive”. The outcome (KB-3-1) was “inactive”, the outcome (NIH3T3 [2]) was “inactive” and the outcome (HACAT [4]; [5]) was “inactive”. For the same compound, the outcome (HEK293T) was “inactive”, the Potency (MCC-13) was “inactive” and the Potency (MCC-26) was “inactive”. The Potency (MKL-1) was “inactive”, the outcome (NIH3T3 [3]) was “inactive” and the Potency (UISO) was “inactive”.

`CCOc1cc(C=C2C(=O)N(c3ccccc3)N=C2C)cc(Cl)c1OCC(=O)OC` was tested, and the max response (CRL-7250) was 3.6%, the max response (HEK293) was 0.832% and the outcome (HaCat [1]) was “inactive”. The max response (KB-3-1) was 4.4%, the max response (NIH3T3 [2]) was -3.61% and the outcome (HACAT [4]; [5]) was “inactive”. The Potency (MCC-13) was “inactive”, the Potency (MCC-26) was “inactive” and the Potency (MKL-1) was “inactive”. The Potency (MKL-2) was “inactive” and the Potency (UISO) was “inactive”.

For `Clc1cccc(Cl)c1NC1=NCCN1`, the Potency (PC26) was “inactive”, the Potency (PC49) was “inactive” and the Potency (SC27B) was “inactive”. The Potency (TAB109) was “inactive”, the Potency (TAB113) was “inactive” and the Potency (TAB165) was “inactive”. For the same compound, the Potency (W2) was “inactive”, the max response (CRL-7250) was 0.663% and -4.74% and the max response (HEK293) was -3.7% and -4.57%. The outcome (HaCat [1]) was “inactive”, the outcome (KB-3-1) was “inactive” and the outcome (NIH3T3 [2]) was “inactive”. The outcome (HACAT [4]; [5]) was “inactive”, the Potency (MCC-13) was “inactive” and the Potency (MCC-26) was “inactive”. The Potency (MKL-1) was “inactive”, the Potency (MKL-2) was “inactive” and the outcome (NIH3T3 [3]) was “inactive”. The Potency (UISO) was “inactive”.

In the case of `CCCS(=O)(=O)Nc1ccc(F)c(C(=O)c2c[nH]c3ncc(Cl)cc23)c1F`, the max response (CRL-7250) is reported as -1.21%, the Potency (HEK293) is reported as 14.8 µM (active) and the max response (HaCat [1]) is reported as -1.82%. For the same compound, the max response (KB-3-1) was -9.42% and -0.0181%, the max response (NIH3T3 [2]) was -18.6% and the Potency (MCC-13) was “inactive”. The Potency (MCC-26) was “inactive”, the Potency (MKL-1) was “inactive” and the Potency (MKL-2) was “inactive”.

`Nc1ccc(S(=O)(=O)Nc2ccnn2-c2ccccc2)cc1` was tested, and the Potency (PC26) was “inactive”, the Potency (PC49) was “inactive” and the Potency (SC27B) was “inactive”. The Potency (TAB109) was “inactive”, the Potency (TAB113) was “inactive” and the Potency (TAB165) was “inactive”. The Potency (W2) was “inactive”, the outcome (CRL-7250) was “inactive” and the max response (HEK293) was -2.4% and -5.26%. For the same compound, the outcome (HaCat [1]) was “inactive”, the max response (KB-3-1) was -3.13% and 3.95% and the max response (NIH3T3 [2]) was 4.45% and 3.04%. The outcome (HACAT [4]; at 17.4 µM (top of the series)) was “inactive”, the outcome (HACAT [4]; at 44.8 µM (top of the series)) was “inactive” and the Potency (MCC-13) was “inactive”. The Potency (MCC-26) was “inactive”, the Potency (MKL-1) was “inactive” and the Potency (MKL-2) was “inactive”. For the same compound, the Potency (UISO) was “inactive”.

With `COc1ccc(-c2c(-c3ccc(O)cc3O)n[nH]c2C)cc1` the Potency (CRL-7250) was 30.3 µM (active), the Potency (HEK293) was 27 µM (active) and the outcome (HaCat [1]) was “inactive; activator”. For the same compound, the max response (KB-3-1) was -14.6%, the max response (NIH3T3 [2]) was -24.1% and the outcome (HACAT [4]; [5]) was “inactive; activator [at 92 µM]”. For the same compound, the Potency (MCC-13) was “inactive”, the Potency (MCC-26) was “inactive” and the Potency (MKL-1) was “inactive”. The Potency (MKL-2) was “inactive” and the Potency (UISO) was “inactive”.

With `CCCC(CCC)C(=O)O` the max response (CRL-7250) was -7.38% and -1.13%, the max response (HEK293) was -7.93% and 2.58% and the max response (HaCat [1]) was 2.57%. For the same compound, the outcome (HaCat [1]) was “inactive”, the max response (KB-3-1) was 5.52% and 6.84% and the max response (NIH3T3 [2]) was 0.659%. The outcome (HACAT [4]; [5]) was “inactive”, the Potency (MCC-13) was “inactive” and the Potency (MCC-26) was “inactive”. For the same compound, the Potency (MKL-1) was “inactive”, the Potency (MKL-2) was “inactive” and the Potency (UISO) was “inactive”.

In the case of `NC(=O)c1ccc(I)c([N+](=O)[O-])c1`, the max response (CRL-7250) is reported as 1.49%, the outcome (HEK293) is reported as “inactive” and the outcome (HaCat [1]) is reported as “inactive”. For the same compound, the max response (KB-3-1) was 7.82%, the max response (NIH3T3 [2]) was -1.58% and the outcome (HACAT [4]; [5]) was “inactive”. For the same compound, the outcome (HEK293T) was “inactive”, the Potency (MCC-13) was “inactive” and the Potency (MCC-26) was “inactive”. The Potency (MKL-1) was “inactive”, the Potency (MKL-2) was “inactive” and the Potency (UISO) was “inactive”.

In the case of `CC(C)(C)NCC(O)c1ccc(O)c(CO)c1` (configuration not stated), the max response (CRL-7250) is reported as -2.87% and 2.98%, the max response (HEK293) is reported as -5.93% and 0.072% and the outcome (HaCat [1]) is reported as “inactive”. For the same compound, the max response (KB-3-1) was -0.699%, the outcome (NIH3T3 [2]) was “inactive” and the outcome (HACAT [4]; [5]) was “inactive”. The Potency (MCC-13) was “inactive”, the Potency (MCC-26) was “inactive” and the Potency (MKL-1) was “inactive”. The Potency (MKL-2) was “inactive”, the outcome (NIH3T3 [3]) was “inactive” and the Potency (UISO) was “inactive”.

For `COc1ccc(CC2=NN3C([C@@H](CCc4ccccc4)[C@@H](C)O)=NC(C)C3C(=O)N2)cc1OC` (some centres not stated), the max response (CRL-7250) was -0.833%, the max response (HEK293) was -3.77% and the max response (HaCat [1]) was -7.5%. The max response (KB-3-1) was 9.1%, the max response (NIH3T3 [2]) was 0.654% and the Potency (MCC-13) was “inactive”. The Potency (MCC-26) was “inactive”, the Potency (MKL-1) was “inactive” and the Potency (MKL-2) was “inactive”. The Potency (UISO) was “inactive”.
